Each structure is given as a SMILES string. Among all 310,000 compounds or so, about 14,000 (4.5%) showed an effect of 50% or more. The effect is printed as a negative number. Only a selection was taken, and strong results are over-represented in it overall.
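Also: peak tail current of the secondary pulse compared with the same well before compound.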

human ether-à-go-go-related gene (hERG) potassium channel, sequence (Q12809 whole entry, looked up): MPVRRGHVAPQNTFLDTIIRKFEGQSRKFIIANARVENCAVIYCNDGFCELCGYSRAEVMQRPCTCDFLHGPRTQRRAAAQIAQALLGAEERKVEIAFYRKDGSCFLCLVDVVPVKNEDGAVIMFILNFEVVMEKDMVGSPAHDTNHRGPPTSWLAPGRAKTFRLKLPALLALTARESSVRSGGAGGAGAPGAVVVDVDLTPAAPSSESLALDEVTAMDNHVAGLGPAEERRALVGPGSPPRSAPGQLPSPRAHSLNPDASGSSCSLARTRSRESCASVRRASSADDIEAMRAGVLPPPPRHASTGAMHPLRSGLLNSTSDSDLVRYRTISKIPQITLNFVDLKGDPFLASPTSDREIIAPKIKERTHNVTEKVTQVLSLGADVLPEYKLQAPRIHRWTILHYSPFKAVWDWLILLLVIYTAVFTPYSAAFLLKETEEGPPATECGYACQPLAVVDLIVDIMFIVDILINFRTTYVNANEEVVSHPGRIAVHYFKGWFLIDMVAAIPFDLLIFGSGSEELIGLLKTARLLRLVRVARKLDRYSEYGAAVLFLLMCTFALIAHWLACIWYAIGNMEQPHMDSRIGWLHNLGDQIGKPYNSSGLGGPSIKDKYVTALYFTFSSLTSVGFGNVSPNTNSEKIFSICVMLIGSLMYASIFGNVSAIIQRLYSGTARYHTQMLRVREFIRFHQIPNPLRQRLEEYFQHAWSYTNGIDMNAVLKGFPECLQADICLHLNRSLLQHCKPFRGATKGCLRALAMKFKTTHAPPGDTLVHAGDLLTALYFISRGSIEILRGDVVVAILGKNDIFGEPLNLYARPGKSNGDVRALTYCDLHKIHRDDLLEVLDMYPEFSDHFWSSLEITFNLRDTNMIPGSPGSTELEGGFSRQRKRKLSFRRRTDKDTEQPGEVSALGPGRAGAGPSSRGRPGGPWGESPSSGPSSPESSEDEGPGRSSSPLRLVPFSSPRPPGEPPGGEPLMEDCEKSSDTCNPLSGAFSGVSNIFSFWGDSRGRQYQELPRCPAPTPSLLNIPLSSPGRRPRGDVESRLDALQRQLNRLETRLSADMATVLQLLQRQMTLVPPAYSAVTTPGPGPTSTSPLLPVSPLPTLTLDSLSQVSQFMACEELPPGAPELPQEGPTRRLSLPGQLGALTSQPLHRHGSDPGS

This experiment concerns the target human ether-à-go-go-related gene (hERG) potassium channel (human, UniProt Q12809). The experiment can be described thus: primary screen, population patch clamp on CHO cells stably expressing hERG; higher = less effect of the substance.
Regarding `O=C(COc1ccc(Br)cc1)Nc1ccc(CN2CCOCC2)cc1`, the “hERG current change (%, negative = inhibition) at 10uM” value is -40.6%.
Next, `CCOC(=O)N1CCN(S(=O)(=O)c2ccc(Cl)cc2)CC1`: 0.615%; `O=c1c2cc(NC(=S)NCc3ccccn3)ccc2nc2n1CCCCC2`: -6.42%; `COc1ccc(-n2c(O)c(C(C)=NCCc3c[nH]c4ccccc34)c(=O)[nH]c2=O)cc1`: 14.6%.
Next, `COc1ccc(C2=NS(=O)(=O)N(C)C(C(=O)NCc3ccccn3)=C2)cc1`: -33.9%; `O=C(Nc1ccc([N+](=O)[O-])cc1Cl)c1cc(Cl)ccc1O`: 7.32%.
Next, `CCn1c(CNC(=O)c2ccc(Cl)cc2)nnc1SCC(=O)NC1=NCCS1`: 18%.
As for `CCCN1CCC(NC23CC4CC(CC(C4)C2)C3)CC1`, the “hERG current change (%, negative = inhibition) at 10uM” value is listed as 22.1%.
Regarding `CC1CCN(CCc2nc3cc(NC(=O)NC4CCCCC4)ccc3n2C)CC1`, the “hERG current change (%, negative = inhibition) at 10uM” value is -15.1%.
Next, `Cc1ccc(N2CC(C(=O)Nc3nccs3)CC2=O)cc1` (centres unmarked): -5.15%; `Cc1sc2nc(-c3cccnc3)[nH]c(=O)c2c1-c1ccccc1`: -4.06%; `CC(C)CNc1nnnc2c1sc1nc(N3CCOCC3)c3c(c12)CC(C)(C)SC3`: -20.8%.
Next, `CC(=O)N1CCN=C1SCc1cccc(Cl)c1`: -3.91%; `O=C(CCCn1c(SCC(=O)NCCc2ccccc2)nc2ccccc2c1=O)NCC1CCCO1` (centres unmarked): -22.8%; `N#Cc1ccc(COC(=O)c2ccc3c(c2)OCO3)cc1`: -27.4%.
Turning to `COc1ccc2oc(C(=O)OCC(=O)N3CCC(C)CC3)c(C)c2c1`, the “hERG current change (%, negative = inhibition) at 10uM” value is -0.112%.
Next, `O=C(CC1SC(N2CCCC2)=NC1=O)Nc1ccc(C(=O)N2CCCC(C(F)(F)F)C2)cc1` (centres unmarked): 18.8%; `Cc1ccc(CSCCNC(=O)CN(c2ccccc2)S(C)(=O)=O)cc1`: 1.75%.
Next, `Cc1ccccc1C1c2[nH]c3ccccc3c2CCN1CCCn1cccn1` (centres unmarked): -20.3%; `O=C(N/N=C/c1cccnc1)c1ccc(NC(=O)c2ccc(F)cc2)cc1`: 8.2%.
Consider `CN(Cc1ccccc1)C(=O)CNC(=O)Cn1cnc2ccccc2c1=O`, for which the “hERG current change (%, negative = inhibition) at 10uM” value is reported as -7.88%.
Next, `CC(C)(C)NC(=O)NC(=O)CN1CCN(Cc2ccccc2)CC1`: -1.77%; `O=C(/C=C/c1ccc([N+](=O)[O-])cc1)c1cccnc1`: -53%; `COc1ccc(C(=O)N2CCN(c3ncccn3)CC2)cc1[N+](=O)[O-]`: -2.35%.
Next, `O=C(NCCc1ccccc1)C1CCN(C2CCN(Cc3ccco3)CC2)CC1`: -62.7%.
Next, `COc1ccc(CCN2CC(C(=O)NCc3ccc(F)cc3)CC2=O)cc1OC` (centres unmarked): 2.45%; `CCOC(=O)C1CCN(S(=O)(=O)c2cccc(-c3cn4ccccc4n3)c2)CC1`: -60.4%.
On to `COc1cc2ccccc2cc1C(=O)N(CCN(C)C)c1nc2c(F)cc(F)cc2s1.Cl`, for which the “hERG current change (%, negative = inhibition) at 10uM” value is on record as -10.1%.
Next, `CCCCN(CC)C(=O)/C=C/c1cccc([N+](=O)[O-])c1`: -63.5%.
Next, `CC1=CC(C)(C)Nc2ccc(OC(=O)CCN3C(=O)c4ccccc4C3=O)cc21`: 0.14%; `CCN1CCN(C(=O)C2CCN(Cc3nc(-c4cccc(Cl)c4)oc3C)CC2)CC1`: -42.9%.
Next, `Cc1ccc(CN2CCN(c3cccc4[nH]ccc34)CC2)cc1`: -60.4%.
On to `Cn1c(SC/C=C/c2ccccc2)nnc1-c1ccco1`, for which the “hERG current change (%, negative = inhibition) at 10uM” value is given as -27.1%.
As to `CCCC[C@@H]1C[C@H]1[C@@H](NC(=O)c1ccco1)c1ccc(C(=O)OC)cc1`, the “hERG current change (%, negative = inhibition) at 10uM” value is given as -34%.
Next, `CCCc1c(C(=O)N/N=C/c2ccccc2OCc2ccc(F)cc2)nnn1-c1nonc1N`: 18.6%; `Cc1ccc2c(c1)sc(C)[n+]2CCCS(=O)(=O)[O-]`: 29.7%; `Cc1cccnc1NC(=O)c1cccc(S(=O)(=O)NCc2ccccc2)c1`: -14.9%.
Next, `CN(C(=O)c1ccc(S(=O)(=O)N2CCCC2)cc1)C1CCS(=O)(=O)C1` (centres unmarked): 4.75%; `O=C(CN1C(=O)c2ccccc2S1(=O)=O)c1ccc(OC(F)F)cc1`: -23%.
Next, `CCN(CC(=O)Nc1c(F)cccc1F)C(=O)CCN1C(=O)c2cccc([N+](=O)[O-])c2C1=O`: 16.2%; `Cc1cccc(NS(=O)(=O)c2ccc(C)c(C(=O)NCC(c3ccccc3)N(C)C)c2)c1` (centres unmarked): -14.2%; `Cc1ccc(-c2noc(CN3C(C)CCCC3C)n2)cc1` (centres unmarked): 2.64%.
In the case of `COc1cccc(CN2CCN(C(=O)COc3ccc4ccccc4c3)CC2)c1`, the “hERG current change (%, negative = inhibition) at 10uM” value was -38.7%.
Next, `COc1ccc(-c2oc3ccc(N4CCOCC4)cc3c2C#CC2(O)CCCCC2)cc1`: 17.3%; `COc1ccc(Cn2nnnc2C(c2ccccn2)N2CCN(c3cc(Cl)ccc3C)CC2)cc1` (centres unmarked): -9.87%; `COc1ccc(-n2cc(CNC3CCN(C)CC3)c(-c3cccc(F)c3)n2)cc1`: -77.5%.
Next, `O=C(O)C(=O)O.c1ccc(-c2ccc(OCCCNC3CCCC3)cc2)cc1`: -86.1%; `C=CCn1c(SCC(=O)N2CCOCC2)nc2c([nH]c3ccccc32)c1=O`: -52.9%.
Next, `N#Cc1nc(COc2ccc(Cl)cc2)oc1N1CCCC1`: -38.9%; `COc1ccc(N(C(=O)Cn2nnc3ccccc32)C(C(=O)NCc2ccco2)c2cccnc2)cc1` (centres unmarked): 9.77%; `CC(CCN1C(Nc2ccccc2)=NC[C@@H]1Cc1ccccc1)c1ccccc1` (some centres unmarked): -74.8%.
Take `COc1cccc(C(C(=O)NCC2CCCO2)N(C(=O)Cn2nnc3ccccc32)c2ccc(NC(C)=O)cc2)c1OC` (centres unmarked): the “hERG current change (%, negative = inhibition) at 10uM” value is given as 6.49%.
`Cc1ccc(-c2ccc(=O)n(CCC(=O)NCCN3CCCCC3C)n2)cc1` (centres unmarked): the “hERG current change (%, negative = inhibition) at 10uM” value is on record as -58.7%.
Next, `CCn1c(SCc2ccc(Cl)c(Cl)c2)nnc1C(C)NC(=O)c1ccc(OC)cc1` (centres unmarked): 10%.
In the case of `Cc1cc(O)c(C=O)c2c1C(=O)Oc1c(CO)c(O)c3c(c1O2)C(O)OC3=O` (centres unmarked), the “hERG current change (%, negative = inhibition) at 10uM” value was 0.355%.
Next, `COc1ccc(C2NC(=O)CCC2[N+](=O)[O-])cc1OC` (centres unmarked): 10.1%; `COc1ccc(CN(C)CCc2ccccn2)c(OC)c1OC.O=C(O)C(=O)O`: -38.9%; `COc1ccc(CN2CCN(c3ccccc3F)CC2)c(OC)c1`: -75.1%.
Next, `O=C(CSc1nnc(-c2ccncc2)o1)N1CCCC1`: -19.1%; `CN(C)CCCn1c2c(c(SCC(=O)Nc3cccc4ccccc34)nc1=O)CCCC2`: -45.6%; `Cc1cccc2cc(COC(=O)c3ccccc3)c(=O)[nH]c12`: -0.867%.
Next, `Cc1cc(C)c(CN2CCC(n3nccc3NC(=O)C3CCCC3)CC2)cc1C`: -70.7%; `Cn1c(=O)c2c(nc(CN3CCc4ccccc4C3)n2Cc2ccc(Cl)cc2)n(C)c1=O`: 0.125%; `Cc1ccccc1NC(=O)COc1ccc(Br)cc1CNCCCO.Cl`: -15.6%.
Take `CCOC(=O)C(C)Oc1c(Br)cc(C2NC(=O)NC(C)=C2C(C)=O)cc1OCC` (centres unmarked): the “hERG current change (%, negative = inhibition) at 10uM” value was 3.1%.
Next, `CCSc1nnc2n(-c3ccc(OC)cc3)c(=O)c3c4c(sc3n12)CCCC4`: -6.75%; `O=C(c1ccc2c3c(cccc13)CC2)C1CCCN(CC2CC2)C1` (centres unmarked): -46.3%.
Next, `CCOc1cccc(N2C(=O)CC(N3CCN(c4nc5ccccc5s4)CC3)C2=O)c1` (centres unmarked): 5.09%; `O=C(Cn1nnc(-c2ccccc2)n1)NNC(=O)c1cccc([N+](=O)[O-])c1`: 26.3%.
Next, `COc1ccc(C)c2sc(N(CCCN(C)C)C(=O)c3ccc(S(=O)(=O)N(C)C)cc3)nc12.Cl`: -61.5%; `CN1CCC(=O)N([C@H](CO)Cc2ccccc2)CC1`: 12%.
With `COc1ccc(-c2nc(SC(CC(=O)NCCN3CCOCC3)c3cccs3)n[nH]2)cc1` (centres unmarked), the “hERG current change (%, negative = inhibition) at 10uM” value is given as 1.08%.
Next, `O=C(NCc1ccco1)NC12CC3CC(CC(C3)C1)C2`: 14.5%.
Next, `O=C(c1ccccc1)c1ccc(-n2ccnc2)c([N+](=O)[O-])c1`: -25.8%.
Next, `O=C(Nc1ccccc1Cl)C1(c2ccccc2)CC1(Cl)Cl` (centres unmarked): -0.213%.
On to `Cc1ccccc1-c1nc(SCc2ccccn2)c2c(=O)n(C)c(=O)n(C)c2n1`, for which the “hERG current change (%, negative = inhibition) at 10uM” value came to 28.7%.
Next, `COC(=O)C1=C(C(=O)OC)SC2(S1)C(C(=O)OC)=C(C(=O)OC)SC1=C2c2cccc(C)c2NC1(C)C`: -51.6%.
Next, `O=C(COc1ccc(S(=O)(=O)N2CCCC2)cc1Cl)NCc1cccnc1`: -55%; `CC(C)CN1C=C2C(=O)C(C)(OC(=O)C3CCCC3)C(=O)C=C2C=C1c1ccsc1` (centres unmarked): -0.438%; `CCCn1c2ccccc2c2cnn(CC(=O)NC3CCCCC3C)c(=O)c21` (centres unmarked): 11.7%.
Next, `OC(C#Cc1ccccn1)c1cccs1` (centres unmarked): 3.9%; `Br.CCn1c2c(c(=N)c3c1CCC3)CCC2`: 0.642%; `COc1ccc(CN2CCC(Oc3cc(C(=O)NC4CC4)ccc3OC)CC2)c(O)c1`: -77.3%.
On to `O=C(O)C1C2C=CC(C2)C1C(=O)NCc1cccs1` (centres unmarked), for which the “hERG current change (%, negative = inhibition) at 10uM” value turned out to be 9.44%.
Next, `CCC1(C)Cc2c(sc3nc(NN)n(C)c(=O)c23)CO1` (centres unmarked): 13.4%; `CN(Cc1ccccc1)C(=O)CN1C(=O)NC2(CCCCCCC2)C1=O`: -11.7%.
Next, `O=C(c1ccc(Cl)cc1)C1CCCN(Cc2ccc(Oc3ncccn3)cc2)C1` (centres unmarked): -72.9%; `O=C(Cn1c(CN2CCCCC2)nc2ccccc2c1=O)NCc1ccco1`: -15.4%; `CN(C)C=NC(=O)c1ccc(N2CCN(c3ncc(C(F)(F)F)cc3Cl)CC2)cc1`: 7.74%.

Source of the values: article PMC4336329 (PLoS ONE, 2015).
